# From PubChem BioAssay (Tox21)
# Values without a mark were called inactive. Records with an inconclusive call do not appear. Where a call stands in place of a potency, no number is given. Active and inactive are the calls of the source. Unless noted, calls come from the whole dose curve; as a rule, active = well fitted curve in the direction sought with a large enough effect in the repeat runs; inconclusive = weak or mixed curves; inactive = no such curve, though single readings can be large; an effect the other way counts as inactive or inconclusive.
# What was measured:
# [1] = Human pregnane X receptor (PXR) small molecule agonists, qHTS cell viability counter screen (AID 1346977); conditions: PXR-Luc HepG2 viability, CellTiter-Fluor, 24 h; series mostly up to 92.4 µM; note: nearly all actives have a fitted effect of over 50% in size
# Procedure, shortened: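 After a 5hr pre-incubation, PXR-Luc HepG2 cells received compounds plus positive control in DMSO and were kept 24hr at 37C. Cell viability was quantified by fluorescence from CellTiter-Fluor added for the final hour.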
# [2] = Caspase-3/7 induction in HepG2 cells by small molecules, qHTS assay (AID 1346978); conditions: HepG2 caspase-3/7 activation, Caspase-Glo luminescence, 17 h; series mostly up to 92.4 µM; note: nearly all actives have a fitted effect of over 15% in size
# Procedure, shortened: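 Wild-type HepG2 cells, 2,000/well, settled 5 hr at 37 C and 5% CO2, then compound-treated for 17 hr; caspase-3/7 activity read by luminescent Caspase-Glo 3/7 after 30 min at room temperature.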
# [3] = Caspase-3/7 induction in CHO-K1 cells by small molecules, qHTS cell viability counter screen (AID 1346979); conditions: CellTiter-Fluor fluorescence, 17 h; series mostly up to 92.4 µM; note: nearly all actives have a fitted effect of over 35% in size; note: potency is the fitted concentration of half-maximal effect
# Procedure, shortened: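 Multiplexed with Caspase-Glo 3/7 in CHO-K1 cells, this counter screen added CellTiter-Fluor after 16hr of compound exposure and recorded fluorescence 1hr later.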
# [4] = Caspase-3/7 induction in CHO-K1 cells by small molecules, qHTS assay (AID 1346980); conditions: CHO-K1 caspase-3/7 induction, Caspase-Glo luminescence, 17 h; series mostly up to 92.4 µM; note: nearly all actives have a fitted effect of over 15% in size
# Procedure, shortened: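 Wild-type CHO-K1 cells exposed to compounds for 17hr at 37 C, 5% CO2. Caspase-3/7 activity then measured by Caspase-Glo 3/7 luminescence after 30min at room temperature.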
# [5] = Caspase-3/7 induction in HepG2 cells by small molecules, qHTS cell viability counter screen (AID 1346981); conditions: CellTiter-Fluor fluorescence, 17 h; series mostly up to 92.4 µM; note: nearly all actives have a fitted effect of over 30% in size
# Procedure, shortened: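 HepG2, WT, 2,000 cells/well; 5 hr pre-incubation 37 C/5% CO2; compound pin-transferred from DMSO; 16 hr exposure; CellTiter-Fluor, 1 hr; fluorescence read.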
# [6] = molecular target: Nuclear receptor subfamily 1 group I member 2 (Homo sapiens) (UniProt O75469); test: Human pregnane X receptor (PXR) small molecule agonists, qHTS assay (AID 1346982); conditions: PXR-Luc HepG2, CYP3A4 luciferase reporter, 24 h; series mostly up to 92.4 µM; note: nearly all actives have a fitted effect of over 35% in size; note: potency is the fitted concentration of half-maximal effect
# Chain of Nuclear receptor subfamily 1 group I member 2 (Homo sapiens) (O75469 whole entry, looked up): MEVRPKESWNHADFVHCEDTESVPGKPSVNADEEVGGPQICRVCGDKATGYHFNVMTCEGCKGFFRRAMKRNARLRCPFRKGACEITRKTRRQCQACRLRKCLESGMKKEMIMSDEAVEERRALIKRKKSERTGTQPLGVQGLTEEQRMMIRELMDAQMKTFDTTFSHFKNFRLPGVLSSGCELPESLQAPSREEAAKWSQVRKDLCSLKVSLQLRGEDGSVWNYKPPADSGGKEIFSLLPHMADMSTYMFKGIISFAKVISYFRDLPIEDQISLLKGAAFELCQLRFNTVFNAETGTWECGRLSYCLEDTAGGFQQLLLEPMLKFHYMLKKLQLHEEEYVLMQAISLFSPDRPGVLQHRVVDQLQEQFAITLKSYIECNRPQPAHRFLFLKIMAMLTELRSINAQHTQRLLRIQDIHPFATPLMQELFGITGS
# Procedure, shortened: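 Luciferase signal from ONE-Glo (30 min, room temperature) measured activation of hPXR-driven CYP3A4 reporter expression in PXR-Luc HepG2 cells treated with compounds for 24 hr at 37 C.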
# [7] = molecular target: Acetylcholinesterase (Homo sapiens) (UniProt P22303); test: Acetylcholinesterase (AChE) small molecule antagonists: colormetric cell-based qHTS assay (AID 1347395; calls by dose curve; note: nearly all actives have a fitted effect of over 30% in size; note: potency is the fitted concentration of half-maximal effect); conditions: SH-SY5Y cells AChE activity, colorimetric (Ellman); series mostly up to 115 µM
# Chain of Acetylcholinesterase (Homo sapiens) (P22303 whole entry, looked up): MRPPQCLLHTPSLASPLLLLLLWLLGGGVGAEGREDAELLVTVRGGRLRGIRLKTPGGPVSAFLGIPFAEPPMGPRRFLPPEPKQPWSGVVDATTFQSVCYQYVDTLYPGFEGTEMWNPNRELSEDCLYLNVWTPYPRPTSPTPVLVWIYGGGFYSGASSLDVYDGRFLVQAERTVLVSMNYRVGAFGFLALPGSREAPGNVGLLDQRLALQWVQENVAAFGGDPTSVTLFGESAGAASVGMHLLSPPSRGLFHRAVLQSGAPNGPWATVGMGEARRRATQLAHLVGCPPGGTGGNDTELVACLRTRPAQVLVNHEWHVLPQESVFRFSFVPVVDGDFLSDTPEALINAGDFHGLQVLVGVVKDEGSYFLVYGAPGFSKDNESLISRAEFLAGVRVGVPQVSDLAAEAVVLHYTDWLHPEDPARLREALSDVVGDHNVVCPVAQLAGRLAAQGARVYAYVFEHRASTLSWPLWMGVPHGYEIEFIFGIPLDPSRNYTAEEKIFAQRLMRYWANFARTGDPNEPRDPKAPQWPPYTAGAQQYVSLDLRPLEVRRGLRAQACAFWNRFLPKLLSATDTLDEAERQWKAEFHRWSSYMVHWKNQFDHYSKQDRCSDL
# Procedure, shortened: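 In this cell-based qHTS, attached SH-SY5Y cells were treated with test chemicals for 30 min, after which acetylthiocholine hydrolysis was followed by DTNB colour development over 90 min at 37 C.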
# [8] = molecular target: Acetylcholinesterase (Homo sapiens) (UniProt P22303); test: Acetylcholinesterase (AChE) small molecule antagonists: enzyme-based qHTS assay (AID 1347397; calls by dose curve; note: nearly all actives have a fitted effect of over 55% in size); conditions: Potency: AChE enzyme activity inhibition; outcome: AChE enzyme activity inhibition; series mostly up to 115 µM
# Procedure, shortened: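 Enzyme inhibition was scored from DTNB-detected thiocholine formed by recombinant human AChE acting on acetylthiocholine. The 30 min compound preincubation and 10 min substrate reaction were both run at room temperature, with DMSO as vehicle control.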
# [9] = molecular target: Acetylcholinesterase (Homo sapiens) (UniProt P22303); test: Acetylcholinesterase (AChE) small molecule antagonists: fluorescence cell-based qHTS assay (AID 1347398; calls by dose curve; note: nearly all actives have a fitted effect of over 50% in size); conditions: SH-SY5Y cells; Potency: AChE activity; outcome: AChE activity; series mostly up to 115 µM
# Procedure, shortened: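 Endogenous acetylcholinesterase of SH-SY5Y neuroblastoma cells is measured in situ. After overnight attachment and 30 min compound exposure, cells receive acetylthiocholine and Thiolite Green; fluorescence is read after 40 min at room temperature.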
# [10] = molecular target: Acetylcholinesterase (Homo sapiens) (UniProt P22303); test: Acetylcholinesterase (AChE) small molecule antagonists: enzyme-based qHTS assay with human liver microsomes (AID 1347399; calls by dose curve; note: nearly all actives have a fitted effect of over 60% in size); conditions: Potency: qHTS inhibition; outcome: qHTS inhibition; series mostly up to 115 µM
# Procedure, shortened: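 Recombinant human AChE (50 mU/mL in the enzyme mix) and human liver microsomes (0.25 mg/mL final) were preincubated with compound and NADPH (0.25 mg/mL final) for 30 min at 37 C. Acetylthiocholine/DTNB was then added; thiocholine was read colorimetrically after 10 min at room temperature.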
# [11] = molecular target: Cytochrome P450 2D6 (Homo sapiens) (UniProt P10635); test: Cytochrome P450 Family 2 Subfamily D Member 6 (CYP2D6) small molecule antagonists: luciferase reporter qHTS assay (AID 1671196); conditions: P450-Glo CYP2D6 enzyme assay, luciferin luminescence, 1 h; series mostly up to 115 µM; note: nearly all actives have a fitted effect of over 50% in size; note: potency is the fitted concentration of half-maximal effect
# Chain of Cytochrome P450 2D6 (Homo sapiens) (P10635 whole entry, looked up): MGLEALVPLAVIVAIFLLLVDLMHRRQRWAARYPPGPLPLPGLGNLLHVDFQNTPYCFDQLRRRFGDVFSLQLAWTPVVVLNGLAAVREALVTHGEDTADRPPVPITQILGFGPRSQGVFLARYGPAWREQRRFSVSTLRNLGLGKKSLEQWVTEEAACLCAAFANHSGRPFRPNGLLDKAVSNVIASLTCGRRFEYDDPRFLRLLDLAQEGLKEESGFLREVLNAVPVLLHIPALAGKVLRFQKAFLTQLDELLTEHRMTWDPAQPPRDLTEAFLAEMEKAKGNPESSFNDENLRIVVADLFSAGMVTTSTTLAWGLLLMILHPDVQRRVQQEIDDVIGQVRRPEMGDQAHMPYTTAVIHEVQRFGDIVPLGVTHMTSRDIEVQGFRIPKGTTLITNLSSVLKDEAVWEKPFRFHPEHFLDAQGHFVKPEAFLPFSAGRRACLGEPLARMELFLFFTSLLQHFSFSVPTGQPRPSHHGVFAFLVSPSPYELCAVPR
# Procedure, shortened: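 Read-out is luminescence from luciferin formed by CYP2D6 turnover of a proluciferin substrate, recorded as relative luminescence units. Reactions ran 1 h at room temperature after NADPH regeneration solution was added.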
# [12] = molecular target: Cytochrome P450 2C19 (Homo sapiens) (UniProt P33261); test: Cytochrome P450 Family 2 Subfamily C Member 19 (CYP2C19) small molecule antagonists: luciferase reporter qHTS assay (AID 1671197); conditions: P450-Glo CYP2C19 enzyme, luciferin luminescence, 1 h; series mostly up to 115 µM; note: nearly all actives have a fitted effect of over 65% in size; note: potency is the fitted concentration of half-maximal effect
# Chain of Cytochrome P450 2C19 (Homo sapiens) (P33261 whole entry, looked up): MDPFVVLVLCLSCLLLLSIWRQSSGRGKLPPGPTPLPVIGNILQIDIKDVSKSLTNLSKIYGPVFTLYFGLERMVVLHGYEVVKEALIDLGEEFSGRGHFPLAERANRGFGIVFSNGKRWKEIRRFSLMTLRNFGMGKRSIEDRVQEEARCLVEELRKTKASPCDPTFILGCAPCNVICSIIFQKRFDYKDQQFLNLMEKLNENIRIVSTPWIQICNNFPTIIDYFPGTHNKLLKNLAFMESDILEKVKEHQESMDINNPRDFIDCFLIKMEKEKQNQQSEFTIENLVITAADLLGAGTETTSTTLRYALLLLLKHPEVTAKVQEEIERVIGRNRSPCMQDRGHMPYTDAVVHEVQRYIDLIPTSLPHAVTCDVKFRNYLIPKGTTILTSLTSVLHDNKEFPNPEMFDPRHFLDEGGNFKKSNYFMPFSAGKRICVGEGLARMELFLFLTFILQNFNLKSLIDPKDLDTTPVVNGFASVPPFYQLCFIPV
# Procedure, shortened: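 P450-Glo CYP2C19 screening system; proluciferin substrate; DMSO compound stocks; 10 min RT preincubation; NADPH regeneration, 1 h at 37C; luciferin detection reagent, 20 min RT; luminescence as RLU.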
# [13] = molecular target: Cytochrome P450 1A2 (Homo sapiens) (UniProt P05177); test: Cytochrome P450 Family 1 Subfamily A Member 2 (CYP1A2) small molecule antagonists: luciferase reporter qHTS assay (AID 1671199); conditions: P450-Glo CYP1A2 enzyme, luciferin luminescence, 1 h; series mostly up to 115 µM; note: nearly all actives have a fitted effect of over 50% in size
# Chain of Cytochrome P450 1A2 (Homo sapiens) (P05177 whole entry, looked up): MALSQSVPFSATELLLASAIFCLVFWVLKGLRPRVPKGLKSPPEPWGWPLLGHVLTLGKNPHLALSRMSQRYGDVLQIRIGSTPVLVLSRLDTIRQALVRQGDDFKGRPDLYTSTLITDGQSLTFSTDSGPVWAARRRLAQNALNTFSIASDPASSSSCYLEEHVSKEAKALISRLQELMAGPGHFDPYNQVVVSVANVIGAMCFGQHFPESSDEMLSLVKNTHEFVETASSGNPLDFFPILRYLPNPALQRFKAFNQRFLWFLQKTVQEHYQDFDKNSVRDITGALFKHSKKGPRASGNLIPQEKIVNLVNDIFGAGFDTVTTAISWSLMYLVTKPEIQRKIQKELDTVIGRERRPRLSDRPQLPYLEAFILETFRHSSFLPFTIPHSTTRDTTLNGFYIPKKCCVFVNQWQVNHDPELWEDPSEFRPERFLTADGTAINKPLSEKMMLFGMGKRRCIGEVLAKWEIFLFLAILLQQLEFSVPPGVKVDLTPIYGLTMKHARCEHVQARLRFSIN
# Procedure, shortened: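 P450-Glo CYP1A2, 1536-well qHTS: enzyme/proluciferin substrate + cpd (DMSO), 10 min RT; NADPH regen, 1 h RT; detection reagent, 20 min; luminescence, RLU.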
# [14] = molecular target: Voltage-gated inwardly rectifying potassium channel KCNH2 (Homo sapiens) (UniProt Q12809); test: Human Ether-a-go-go-Related Gene (hERG) channel small molecule antagonists: fluorescence cell-based qHTS assay (AID 1671200); conditions: hERG-U2OS cells, FluxOR thallium flux fluorescence; series mostly up to 76.8 µM
# Chain of Voltage-gated inwardly rectifying potassium channel KCNH2 (Homo sapiens) (Q12809 whole entry, looked up): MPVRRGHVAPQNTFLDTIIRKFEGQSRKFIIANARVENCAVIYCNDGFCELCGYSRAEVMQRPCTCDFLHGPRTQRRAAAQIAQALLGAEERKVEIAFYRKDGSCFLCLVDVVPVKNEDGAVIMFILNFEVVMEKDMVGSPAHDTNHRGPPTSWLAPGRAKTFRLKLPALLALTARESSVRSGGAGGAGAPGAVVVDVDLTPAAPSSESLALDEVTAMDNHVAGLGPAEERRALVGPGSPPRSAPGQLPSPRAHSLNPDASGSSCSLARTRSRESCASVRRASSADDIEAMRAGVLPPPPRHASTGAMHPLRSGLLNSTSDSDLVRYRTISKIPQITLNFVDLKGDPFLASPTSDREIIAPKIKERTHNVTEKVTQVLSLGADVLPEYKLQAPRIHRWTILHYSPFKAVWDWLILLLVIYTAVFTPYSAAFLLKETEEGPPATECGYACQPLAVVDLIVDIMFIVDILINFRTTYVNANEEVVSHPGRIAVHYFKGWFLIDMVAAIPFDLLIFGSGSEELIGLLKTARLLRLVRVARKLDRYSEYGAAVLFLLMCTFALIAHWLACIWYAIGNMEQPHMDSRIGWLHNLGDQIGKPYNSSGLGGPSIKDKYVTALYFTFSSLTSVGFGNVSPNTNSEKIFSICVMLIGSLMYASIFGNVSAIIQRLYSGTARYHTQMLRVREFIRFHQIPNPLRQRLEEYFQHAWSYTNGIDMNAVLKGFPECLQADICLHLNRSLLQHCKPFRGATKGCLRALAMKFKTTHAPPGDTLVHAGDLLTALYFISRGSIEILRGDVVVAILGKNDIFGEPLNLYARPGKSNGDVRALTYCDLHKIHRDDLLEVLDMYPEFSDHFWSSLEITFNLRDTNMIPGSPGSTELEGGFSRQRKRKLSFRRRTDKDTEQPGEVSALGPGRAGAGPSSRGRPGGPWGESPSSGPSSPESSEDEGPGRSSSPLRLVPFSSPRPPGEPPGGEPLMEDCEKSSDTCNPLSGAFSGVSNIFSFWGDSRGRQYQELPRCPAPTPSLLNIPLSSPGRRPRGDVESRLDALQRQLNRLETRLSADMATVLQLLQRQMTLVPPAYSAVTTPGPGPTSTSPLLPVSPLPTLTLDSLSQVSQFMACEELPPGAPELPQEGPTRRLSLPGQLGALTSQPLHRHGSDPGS
# Procedure, shortened: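 Cell line hERG-U2OS; dye FluxOR II, 1 h RT dark; Tl+ stimulus; ex 480/em 540 nm, read each second for 2 min.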
# [15] = molecular target: Cytochrome P450 2C9 (Homo sapiens) (UniProt P11712); test: Cytochrome P450 Family 2 Subfamily C Member 9 (CYP2C9) small molecule antagonists: luciferase reporter qHTS assay (AID 1671198); conditions: P450-Glo CYP2C9 enzyme assay, luciferin luminescence; series mostly up to 115 µM; note: nearly all actives have a fitted effect of over 50% in size; note: potency is the fitted concentration of half-maximal effect
# Chain of Cytochrome P450 2C9 (Homo sapiens) (P11712 whole entry, looked up): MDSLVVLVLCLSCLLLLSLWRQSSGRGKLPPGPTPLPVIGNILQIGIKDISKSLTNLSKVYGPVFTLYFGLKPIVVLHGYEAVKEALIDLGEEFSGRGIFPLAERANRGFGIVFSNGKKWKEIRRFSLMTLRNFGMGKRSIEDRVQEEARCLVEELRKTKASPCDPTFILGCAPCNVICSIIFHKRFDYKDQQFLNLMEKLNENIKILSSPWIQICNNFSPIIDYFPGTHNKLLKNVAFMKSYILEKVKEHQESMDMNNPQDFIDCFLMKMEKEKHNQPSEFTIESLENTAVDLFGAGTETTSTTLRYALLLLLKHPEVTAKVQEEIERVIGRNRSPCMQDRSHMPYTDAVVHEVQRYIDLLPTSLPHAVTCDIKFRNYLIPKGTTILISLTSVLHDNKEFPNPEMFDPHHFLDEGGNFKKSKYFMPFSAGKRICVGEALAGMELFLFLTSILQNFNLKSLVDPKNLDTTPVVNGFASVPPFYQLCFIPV
# Procedure, shortened: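 P450-Glo proluciferin substrate with CYP2C9 enzyme; 10 min RT preincubation, then NADPH regeneration 1 h at 37C; luciferin detection reagent 20 min RT, luminescence in relative luminescence units.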
# [16] = molecular target: Cytochrome P450 3A4 (Homo sapiens) (UniProt P08684); test: Cytochrome P450 Family 3 Subfamily A Member 4 (CYP3A4) small molecule antagonists: luciferase reporter qHTS assay (AID 1671201); conditions: P450-Glo CYP3A4 enzyme, luciferin luminescence, 1 h; series mostly up to 115 µM; note: nearly all actives have a fitted effect of over 50% in size
# Chain of Cytochrome P450 3A4 (Homo sapiens) (P08684 whole entry, looked up): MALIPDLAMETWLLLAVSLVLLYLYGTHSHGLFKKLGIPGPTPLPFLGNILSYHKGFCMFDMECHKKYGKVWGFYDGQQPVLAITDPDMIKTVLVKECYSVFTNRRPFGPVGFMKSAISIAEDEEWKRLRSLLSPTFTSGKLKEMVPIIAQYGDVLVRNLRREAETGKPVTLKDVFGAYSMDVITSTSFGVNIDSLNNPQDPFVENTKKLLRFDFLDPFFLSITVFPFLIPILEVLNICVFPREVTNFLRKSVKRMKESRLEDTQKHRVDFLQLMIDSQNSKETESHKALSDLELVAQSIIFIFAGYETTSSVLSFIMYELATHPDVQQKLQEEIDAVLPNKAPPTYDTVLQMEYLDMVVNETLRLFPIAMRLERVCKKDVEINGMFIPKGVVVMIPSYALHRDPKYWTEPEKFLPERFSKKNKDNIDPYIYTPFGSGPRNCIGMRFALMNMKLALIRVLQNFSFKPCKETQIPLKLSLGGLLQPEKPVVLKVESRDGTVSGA
# Procedure, shortened: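 Room-temperature assay throughout: 10 min compound–enzyme/substrate preincubation, 1 h reaction after NADPH regeneration solution, 20 min detection. Luciferin formed from proluciferin substrate is quantified by luminescence.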
SMILES,Potency [1],outcome [2],Potency [3],outcome [4],Potency [5],Potency [6],Potency [7],Potency [8],Potency [9],Potency [10],Potency [11],Potency [12],Potency [13],Potency [14],Potency [15],Potency [16]
O=C(Cl)/C=C/C(=O)Cl,inactive,inactive,inactive,inactive,inactive,inactive,inactive,inactive,inactive,inactive,inactive,inactive,inactive,inactive,,
O=C(CCl)NCO,inactive,inactive,inactive,inactive,inactive,inactive,inactive,inactive,,inactive,inactive,inactive,inactive,inactive,inactive,inactive
Nc1c(Cl)c(F)nc(OCC(=O)O)c1Cl,inactive,inactive,inactive,inactive,inactive,inactive,inactive,inactive,inactive,inactive,,,,inactive,inactive,inactive
CS(=O)(=O)Cl,inactive,inactive,inactive,inactive,inactive,inactive,inactive,inactive,inactive,inactive,,inactive,,inactive,,inactive
CN(C)CCc1c[nH]c2cccc(OP(=O)(O)O)c12,inactive,inactive,inactive,inactive,inactive,inactive,inactive,inactive,inactive,inactive,,inactive,inactive,inactive,inactive,inactive
CC(C)(N)Cc1ccccc1Cl,inactive,inactive,inactive,inactive,inactive,inactive,inactive,inactive,inactive,inactive,4.36 µM (active),inactive,,inactive,inactive,inactive
BrCc1ccc(Br)cc1,inactive,inactive,inactive,inactive,inactive,inactive,71 µM (active),,,inactive,,,,inactive,,inactive
COC(=O)c1ccccc1CS(=O)(=O)NC(=O)Nc1nc(OC)cc(OC)n1,inactive,inactive,inactive,inactive,inactive,34.4 µM (active),inactive,,inactive,inactive,,,,inactive,inactive,inactive
CCCCCCCC(=O)Cl,inactive,inactive,49 µM (active),inactive,inactive,61.6 µM (active),inactive,inactive,,inactive,inactive,40.3 µM (active),inactive,inactive,,inactive
CCCOc1nn(C(=O)NS(=O)(=O)c2ccccc2C(=O)OC)c(=O)n1C,inactive,inactive,inactive,inactive,inactive,inactive,inactive,inactive,,inactive,inactive,inactive,inactive,inactive,,inactive
COc1ccc2c(C(=O)c3ccc(Cl)cc3)c(C)n(CC(=O)O)c2c1,inactive,inactive,inactive,inactive,inactive,inactive,,inactive,,inactive,inactive,,inactive,inactive,15.5 µM (active),inactive
CCN[C@H](C)Cc1cccc(C(F)(F)F)c1,inactive,inactive,inactive,inactive,inactive,inactive,inactive,,inactive,inactive,,inactive,,inactive,,
O=C1CC(=O)NC(=O)N1,inactive,inactive,inactive,inactive,inactive,inactive,inactive,,inactive,inactive,,inactive,inactive,inactive,inactive,inactive
CCCCOC(C)=O,inactive,inactive,inactive,inactive,inactive,inactive,inactive,,inactive,inactive,inactive,inactive,,inactive,inactive,
